From the supplement of paper PMC11628255, “Interference of metal ions on the bioluminescent signal of firefly, Renilla, and NanoLuc luciferases in high-throughput screening assays” (Frontiers in Chemistry, 2024)
± gives the standard deviation of the averaged measurements.

Assays:
[1] = tested on: Renilla luciferase (RLuc); experiment: residual bioluminescent signal relative to negative (DMSO) control; higher = less interference (more residual luciferase signal)
How it was run: (§1)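 Purified firefly, NanoLuc or Renilla luciferase was tested with each metal salt at 0.01, 1 and 5 mM final, in 384-well plates. Buffers were screening or HEPES. Salts in water were pre-incubated with enzyme for 10 min at room temperature, and luminescence was read 10 min after substrate addition. Wells were run in triplicate. Residual signal is each well's luminescence as a percentage of the mean vehicle (DMSO) control on the same plate.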

[2] = tested on: NanoLuc luciferase (NLuc); experiment: as above
How it was run: as §1

[3] = metal salt concentration 0.01 mM, HEPES conditions (100 mM HEPES, 0.05% BSA, 0.3 M sodium ascorbate, pH 7.5)
[4] = metal salt concentration 0.01 mM, screening conditions (50 mM Tris-HCl, […] KH2PO4, […] NaCl, 0.25 mM EDTA, 0.1% BSA, 0.3 M sodium ascorbate, pH 7.4)
[5] = metal salt concentration 1 mM, HEPES conditions (100 mM HEPES, 0.05% BSA, 0.3 M sodium ascorbate, pH 7.5)
[6] = metal salt concentration 1 mM, screening conditions (50 mM Tris-HCl, […] KH2PO4, […] NaCl, 0.25 mM EDTA, 0.1% BSA, 0.3 M sodium ascorbate, pH 7.4)
[7] = metal salt concentration 5 mM, HEPES conditions (100 mM HEPES, 0.05% BSA, 0.3 M sodium ascorbate, pH 7.5)
[8] = metal salt concentration 5 mM, screening conditions (50 mM Tris-HCl, […] KH2PO4, […] NaCl, 0.25 mM EDTA, 0.1% BSA, 0.3 M sodium ascorbate, pH 7.4)
[9] = metal salt concentration 0.01 mM, HEPES conditions (100 mM HEPES, 0.1% BSA, pH 7.5)
[10] = metal salt concentration 0.01 mM, screening conditions (PBS, 0.1% BSA, pH 7.4)
[11] = metal salt concentration 1 mM, HEPES conditions (100 mM HEPES, 0.1% BSA, pH 7.5)
[12] = metal salt concentration 1 mM, screening conditions (PBS, 0.1% BSA, pH 7.4)
[13] = metal salt concentration 5 mM, HEPES conditions (100 mM HEPES, 0.1% BSA, pH 7.5)
[14] = metal salt concentration 5 mM, screening conditions (PBS, 0.1% BSA, pH 7.4)

| SMILES | residual bioluminescent signal [1, 3] [%] | residual bioluminescent signal [1, 4] [%] | residual bioluminescent signal [1, 5] [%] | residual bioluminescent signal [1, 6] [%] | residual bioluminescent signal [1, 7] [%] | residual bioluminescent signal [1, 8] [%] | residual bioluminescent signal [2, 9] [%] | residual bioluminescent signal [2, 10] [%] | residual bioluminescent signal [2, 11] [%] | residual bioluminescent signal [2, 12] [%] | residual bioluminescent signal [2, 13] [%] | residual bioluminescent signal [2, 14] [%] |
| --- | --- | --- | --- | --- | --- | --- | --- | --- | --- | --- | --- | --- |
| O.O.O.O.O.O.O.O.O.O.O=S(=O)([O-])[O-].[Na+].[Na+] [sodium sulfate] | 112 ± 4.9 | 111 ± 1.9 | 75.1 ± 66 | 108 ± 9.8 | 118 ± 11 | 109 ± 13 | – | – | – | – | – | – |
| [Cl][Fe]([Cl])[Cl] [iron(III) chloride] | 91.5 ± 7.9 | 94.1 ± 10 | 2.32 ± 0.56 | 39.9 ± 12 | 0.985 ± 0.12 | 0.807 | – | – | – | – | – | – |
| O=S(=O)([O-])[O-].[Mn+2] [manganese(II) sulfate] | 112 ± 9.2 | 103 ± 12 | 101 ± 3.7 | 102 ± 5.1 | 71.9 ± 9.5 | 108.6 ± 0.66 | 93.9 ± 2.1 | 96.1 ± 2.1 | 95 ± 3 | 92.7 ± 1.3 | 96 ± 1.4 | 73.4 ± 2.1 |
| CC#N.CC#N.CC#N.CC#N.F[B-](F)(F)F.[Cu+] [tetrakis(acetonitrile)copper(I) tetrafluoroborate] | 98.7 ± 11 | 103 ± 2.8 | 0.774 ± 0.32 | 0.538 ± 0.36 | 1.06 ± 0.76 | 0.628 ± 0.43 | – | – | – | – | – | – |
| O=S(=O)([O-])[O-].[Fe+2] [iron(II) sulfate] | 83.1 ± 2.5 | 99.5 ± 4 | 2.25 ± 0.97 | 13.5 ± 2.4 | 0.704 ± 0.68 | 0.762 ± 0.34 | 92.06 ± 0.82 | 97.1 ± 1.1 | 12.2 ± 3.3 | 29 ± 1.3 | 0.329 ± 0.23 | 1.15 ± 0.23 |
| [Cl-].[Na+] [sodium chloride] | 97.4 ± 13 | 91.3 ± 5.2 | 104 ± 18 | 88.6 ± 1.3 | 111 ± 5 | 94.4 ± 11 | 95.5 ± 3.6 | 99.4 ± 2.9 | 99.8 ± 3.9 | 102 ± 4.1 | 98.5 ± 2.6 | 99.4 ± 4.3 |
| O=C([O-])[O-].[Cs+].[Cs+] [caesium carbonate] | 91.5 ± 6.8 | 94.9 ± 6.5 | 100 ± 11 | 93 ± 4.2 | 87.4 ± 1.1 | 87.8 ± 5.2 | – | – | – | – | – | – |
| O=C([O-])[O-].[K+].[K+] [potassium carbonate] | 90.4 ± 4.2 | 88.9 ± 2.2 | 93.2 ± 9.6 | 92.2 ± 5.6 | 96.4 ± 7 | 76.8 ± 4.4 | – | – | – | – | – | – |
| [Cl][Fe][Cl] [iron(II) chloride] | 62.9 ± 8.6 | 85.9 ± 6.2 | 1.9 ± 1.7 | 3.45 ± 1.9 | 0.774 ± 0.53 | 0.404 ± 0.27 | 95.6 ± 6 | 99.7 ± 4.5 | 2.39 ± 1.2 | 10.5 ± 2.6 | 0.172 ± 0.13 | 0.779 ± 0.37 |
| [Cl][Pt-2]([Cl])([Cl])[Cl].[K+].[K+] [potassium tetrachloroplatinate(II)] | 93.6 ± 1.9 | 96.1 ± 1.4 | 16.3 ± 9.4 | 8.11 ± 2.9 | 3.38 ± 2.1 | 1.17 ± 0.82 | – | – | – | – | – | – |
| O.O.O.O.O.O.O.O=S(=O)([O-])[O-].[Mg+2] [magnesium sulfate] | 85.7 ± 4.6 | 88.5 ± 5.2 | 99.3 ± 11 | 93.1 ± 12 | 97.7 ± 5.9 | 109 ± 27 | – | – | – | – | – | – |
